Assay results as given in PubChem BioAssay AID1159580 (chemical genetic matrix, 2015).
In all, about 5,500 compounds went through this assay and about 2,000 (36%) were called active. Another 18% or so got no clear call; they are omitted. Cut-off read from the data, not from the text of the source: active = normalized growth mostly below about 0.91 (no sharp cut-off); inconclusive = no clear call, values can overlap the other calls; inactive = mostly above about 0.92. This is one part of the list.

Assay: chemical genetic growth profiling, strain panel (AID 1159580);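 note: tested at 20 µM; growth read once vehicle control cultures reached saturation at 30 °C; 1 = growth at the plate median or of vehicle wells; lower values mean less growth of the strain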
Details: S. cerevisiae deletion strains, growth OD

Measured: normalized growth

C=CCCCCCCCCCCCC(O)CC(O)CO (centres undefined)
active: locus YBR021W, strain FUR4, stronger effect = lower value 0.751 | locus YDL035C, strain GPR1, stronger effect = lower value 0.822 | locus YDR101C, strain arx1, stronger effect = lower value 0.899 | locus YDR318W, strain mcm21, stronger effect = lower value 0.872 | locus YDR502C, strain sam2, stronger effect = lower value 0.912 | locus YER167W, strain BCK2, stronger effect = lower value 0.872 | locus YGL086W, strain mad1, stronger effect = lower value 0.875 | locus YGR078C, strain PAC10, stronger effect = lower value 0.832 | locus YGR135W, strain pre9, stronger effect = lower value 0.887 | locus YHR079C, strain IRE1 (second series), stronger effect = lower value 0.883 | locus YHR129C, strain ARP1, stronger effect = lower value 0.903 | locus YIL066C, strain RNR3, stronger effect = lower value 0.784
inactive: locus YAL013W, strain DEP1, stronger effect = lower value 0.952 | locus YAL021C, strain ccr4, stronger effect = lower value 0.987 | locus YAL026C, strain drs2, stronger effect = lower value 1.01 | locus YAL030W, strain snc1, stronger effect = lower value 1 | locus YBL061C, strain skt5, stronger effect = lower value 1 | locus YBR009C, strain hhf1, stronger effect = lower value 1 | locus YBR023C, strain chs3, stronger effect = lower value 1 | locus YBR171W, strain sec66, stronger effect = lower value 0.986 | locus YBR229C, strain ROT2, stronger effect = lower value 0.974 | locus YBR231C, strain swc5, stronger effect = lower value 0.997 | locus YBR279W, strain paf1, stronger effect = lower value 0.981 | locus YCL011C, strain gbp2, stronger effect = lower value 0.992 | locus YCL016C, strain dcc1, stronger effect = lower value 0.987 | locus YCL029C, strain bik1, stronger effect = lower value 0.968 | locus YCL061C, strain MRC1, stronger effect = lower value 0.985 | locus YCL069W, strain vba3, stronger effect = lower value 0.991 | locus YCR088W, strain abp1, stronger effect = lower value 0.99 | locus YDL005C, strain med2, stronger effect = lower value 0.987 | locus YDL040C, strain nat1, stronger effect = lower value 0.998 | locus YDL074C, strain BRE1, stronger effect = lower value 0.82 | locus YDL101C, strain DUN1, stronger effect = lower value 0.949 | locus YDL134C, strain PPH21, stronger effect = lower value 0.951 | locus YDL185W, strain tfp1, stronger effect = lower value 0.989 | locus YDL192W, strain arf1, stronger effect = lower value 0.921 | locus YDR001C, strain nth1, stronger effect = lower value 0.987 | locus YDR069C, strain doa4, stronger effect = lower value 1.01 | locus YDR137W, strain rgp1, stronger effect = lower value 1.01 | locus YDR150W, strain NUM1, stronger effect = lower value 0.992 | locus YDR159W, strain sac3, stronger effect = lower value 0.99 | locus YDR162C, strain NBP2, stronger effect = lower value 0.948 | locus YDR195W, strain ref2 1.01 | locus YDR297W, strain sur2, stronger effect = lower value 0.996 | locus YDR334W, strain swr1, stronger effect = lower value 1 | locus YDR335W, strain msn5, stronger effect = lower value 0.998 | locus YDR388W, stronger effect = lower value 0.98 | locus YDR392W, strain spt3, stronger effect = lower value 0.918 | locus YEL003W, strain gim4, stronger effect = lower value 0.993 | locus YEL037C, strain rad23, stronger effect = lower value 1.01 | locus YEL061C, strain CIN8 (second series), stronger effect = lower value 0.994 | locus YEL061C, strain CIN8, stronger effect = lower value 0.962 | locus YER015W, strain faa2, stronger effect = lower value 0.99 | locus YER016W, strain bim1, stronger effect = lower value 0.997 | locus YER110C, stronger effect = lower value 0.969 | locus YER111C, strain swi4, stronger effect = lower value 0.991 | locus YER155C, strain BEM2 (second series), stronger effect = lower value 0.986 | locus YER155C, strain BEM2, stronger effect = lower value 0.97 | locus YFR010W, strain ubp6, stronger effect = lower value 1 | locus YGL078C, strain dbp3, stronger effect = lower value 0.967 | locus YGL167C, strain pmr1, stronger effect = lower value 0.998 | locus YGL173C, strain kem1, stronger effect = lower value 0.996 | locus YGL227W, strain vid30, stronger effect = lower value 0.981 | locus YGL240W, strain doc1, stronger effect = lower value 0.993 | locus YGL248W, strain PDE1, stronger effect = lower value 0.927 | locus YGL253W, strain hxk2, stronger effect = lower value 1 | locus YGR229C, strain SMI1, stronger effect = lower value 0.947 | locus YGR252W, strain gcn5, stronger effect = lower value 0.785 | locus YHR013C, strain ard1, stronger effect = lower value 0.966 | locus YHR027C, strain rpn1, stronger effect = lower value 0.995 | locus YHR030C, strain SLT2, stronger effect = lower value 0.974 | locus YHR094C, strain hxt1, stronger effect = lower value 0.985 | locus YHR142W, strain chs7, stronger effect = lower value 1.01 | locus YHR200W, strain rpn10, stronger effect = lower value 0.961 | locus YIL073C, strain SPO22, stronger effect = lower value 0.992 | locus YIL125W, strain kgd1, stronger effect = lower value 0.977 | locus YIR030C, strain dcg1, stronger effect = lower value 0.942 | locus YJL092W, strain hpr5, stronger effect = lower value 0.992 | locus YJL095W, strain BCK1 (second series), stronger effect = lower value 0.99 | locus YJL095W, strain BCK1, stronger effect = lower value 0.937 | locus YJL115W, strain asf1, stronger effect = lower value 0.993 | locus YJL129C, strain trk1, stronger effect = lower value 0.985 | locus YJL134W, strain LCB3, stronger effect = lower value 0.995 | locus YJL154C, strain vps35, stronger effect = lower value 0.987 | locus YJL164C, strain tpk1, stronger effect = lower value 0.997 | locus YJL166W, strain qcr8, stronger effect = lower value 0.99 | locus YJL168C, strain set2, stronger effect = lower value 0.974 | locus YJL187C, strain SWE1 (second series), stronger effect = lower value 0.913 | locus YJL187C, strain SWE1, stronger effect = lower value 0.996
